Measured values from PubChem BioAssay (NCATS).
Inconclusive results are not listed. Values without a mark were called inactive. The source made the active and inactive calls. Calls come from the whole dose curve; as a rule, active = well fitted cell-killing curve with a large enough effect; inconclusive = small, poorly fitted or top-dose-only effect; inactive = flat fitted curve, though single readings scatter.

Assay: Cell Viability - LYMP2-017 (AID 972); note: nearly all actives have a fitted effect of over 55% in size
Conditions: LYMP2-017 lymphoblastoid cell viability; series mostly up to 92.2 µM; activity change, negative = cytotoxicity: at the top concentration
Source text: NIH Chemical Genomics Center [NCGC]
NIH Molecular Libraries Screening Centers Network [MLSCN]
National Institutes of Environmental Health Sciences [NIEHS]
National Toxicology Program [NTP]
We have developed a 1536-well cell-based assay for quantitative high throughput screening (qHTS) against a number of cell lines to determine in vitro cytotoxicity of small molecules. This particular assay uses a human lymphoblastoid cell line (LYMP2-017) purchased from Coriell Institute for Medical Research.
NCGC Assay Protocol Summary:
The CellTiter-Glo luminescent cell viability assay (Promega) is a homogeneous method to measure the number of viable cells in culture. The end point readout of this assay is based on quantitation of intracellular ATP, an indicator of metabolic activity, using the luciferase reaction. Luciferase catalyzes the oxidation of beetle Luciferin to oxyluciferin and light in the presence of ATP. The luminescent signal is proportional to amount of ATP present.
Using the CellTiter-Glo luminescent cell viability assay, the amount of cellular ATP was measured in the lymphoblastoid cell line with complete culture medium following compound treatment for 24 hours. The assay was performed in opaque white Kalypsys 1536-well plates. In the screen, tetraoctylammonium bromide was used as positive control. Library compounds were measured for their ability to cause acute toxicity in the cell line, as reflected by a decrease in intracellular ATP levels, in a concentration-dependent manner. […] AC50 values were determined from concentration-response data modeled with the standard Hill equation.
qHTS protocol for CellTiter Glo lymphoblastoid cellular assay
[Step] [Parameter] [Value] [Description]
1. Reagent; 5 uL; 2500 lymphoblastoid cells/well
2. Time; 5 hr; 37 C incubation
4. Controls; 23 nL; Tetraoctylammonium bromide 6.4pM to 92 uM
5. Time; 24 hr; 37 C incubation
6. Reagent; 5 uL; CellTiter Glo reagent
7. Time; 30 min; Room Temperature
8. Detection; Luminescence; Viewlux plate reader
Keywords: cell viability, cytotoxicity, lymphoblastoid cell line, luminescence, NTPHTS, NTPHTS_NCGC, NIEHS, DSSTox, MLSMR, MLSCN, NIH Roadmap, qHTS, NCGC
% is set by controls: 0 for no effect and ±100 for the full control effect.

Compound	activity change, negative = cytotoxicity	Potency
Cc1ccc2ccccc2c1	-5.44%	–
Clc1cccc(C(Cl)(Cl)Cl)n1	6.09%	–
O=[N+]([O-])c1ccc(Cl)c(Cl)c1	-23.9%	–
c1ccc(-c2ccccc2)cc1	-7.31%	–
C=CCc1ccc(OC)cc1	-4.82%	–
CCCSC(=O)Cl	1.09%	–
Cc1cccc([N+](=O)[O-])c1	5%	–
Nc1c(Cl)c(Cl)nc(C(=O)O)c1Cl	-13.7%	–
Cc1ccc([N+](=O)[O-])cc1C	-12.4%	–
Clc1nc(Cl)nc(Nc2ccccc2Cl)n1	-8.48%	–
CN=C=S	-12.4%	–
O=NN(c1ccccc1)c1ccccc1	2.82%	–
O=C(Cl)C(Cl)(Cl)Cl	-7.98%	–
C=CCOC(=O)c1ccccc1N	-13.6%	–
O=NN(CCO)CCO	-21%	–
CCOc1ccc(N)cc1	-7.8%	–
CCN(CC)c1ccccc1	-10.3%	–
c1ccc(OP(Oc2ccccc2)Oc2ccccc2)cc1	-1.65%	–
Clc1ccc2ccccc2c1	4.19%	–
Brc1ccccc1	-15.7%	–

Compound	activity change, negative = cytotoxicity	Potency
c1nc[nH]n1	-1.01%	–
NC(=S)Nc1ccccc1	–	inactive
CC(O)CCl (stereo not given)	-1.69%	–
CCCC(=O)Cl	-1.35%	–
CC(Cl)Cl	-3.25%	–
O=[N+]([O-])c1cccc2ccccc12	-1.62%	–
CCSC(=O)Cl	-6.39%	–
Brc1ccc(Oc2cc(Br)c(Br)cc2Br)c(Br)c1	–	inactive
COc1ccc(N)cc1	–	inactive
Cc1ccccc1N	–	inactive
N#CCCCl	–	inactive
COC(=O)NC(=S)Nc1ccccc1NC(=S)NC(=O)OC	-5.66%	–
C=CC1CC=CCC1 (stereo not given)	-17.2%	–
O=C=NC1CCCCC1	–	inactive
O=C(O)COc1ccc(Cl)cc1Cl	–	inactive
CNC(=O)O/N=C/C(C)(C)SC	-24%	–
COc1ccc(C=O)cc1OC	1.99%	–
C=CC(=C)C	-10.6%	–
[O-][Br+2]([O-])O	–	inactive
C=C(C)C(=O)OCC1CO1 (stereo not given)	-12.3%	–
